Most compounds without a hit are left out; they make up all but 3.5% or so of the library.
TROY signal inh: inhibitors of TROY-driven NF-kB signaling, primary screen, Q293 LMP1-TROYcd cells, NF-kB luciferase, uHTS | inhibition, % at 10 µM | Q293 LMP1-TROYcd NF-kB luciferase reporter, 4 h | actives 0.98% (n = 360,000);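 active = compounds whose plate-normalised and pattern-corrected inhibition of the luciferase reporter signal at the single screening dose is 50% or more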
C8 TRAIL sens: viability loss with TRAIL in NB7+C8 cells, primary screen, TRAIL sensitizer project, cell-based, ATPlite luminescence. AID 624354, 2012. inhibition (viability loss, TRAIL sensitization), % at 10 µM. actives 1% (n = 360,000);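 active = compounds causing at least 50% loss of cell viability in the single-dose screen, relative to plate controls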
HSP90 refold inh: HSP90 inhibitors, primary screen, cell lysate, luminescence | actives 0.91% (n = 290,000) | inhibition, % at 5.6 µM | Rabbit reticulocyte lysate, luciferase refolding luminescence, 3 h | Heat shock protein HSP 90 (rabbit reticulocyte lysate; luciferase refolding);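 active = inhibition above the screen-wide mean plus 3 SD, computed separately per campaign, cut at about 16% in these data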;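 also: 0% = DMSO wells and 100% = 60 µM geldanamycin wells; inhibitors lower the luminescence because luciferase stays unfolded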
TWEAK Fn14 block: inhibitors of TWEAK-Fn14 signaling, primary screen, luciferase reporter cells, uHTS. TWEAK-stimulated Fn14 reporter cells, luciferase luminescence, 8 h. inhibition, % at 10 µM. actives 2% (n = 360,000). AID 1159606, 2016; in the data active = inhibition above about 50%
Platelet DG rel: inhibitors of platelet dense granule secretion, primary screen, cell-based, MLPCN, human platelets; human platelet-rich plasma, SFLLRN dense granule ATP release, luminescence; inhibition, %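 (compounds screened at 7.5 µM in platelet-rich plasma)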; actives 0.22% (n = 300,000);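 active = mean replicate score, as percent of positive control, at or above 50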
PPC-1+TRAIL kill: compounds killing PPC-1 cancer cells with TRAIL present, primary screen, TRAIL potentiator project, ATPLite luminescence, uHTS; cell killing (% activity), % at 4 µM or 5 µM; actives 0.41% (n = 220,000); PPC-1 cells + TRAIL, ATPLite viability luminescence;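 active = cell killing above 50% in the first pass at 4 µM, then a duplicate retest at 5 µM averaging 50% or more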;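 also: plate controls were cells with TRAIL plus DMSO for no effect and medium-only wells lacking cells for full effect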
* = called active by the depositor; / = not tested or not shown.

SMILES	TROY signal inh	C8 TRAIL sens	HSP90 refold inh	TWEAK Fn14 block	Platelet DG rel	PPC-1+TRAIL kill
C=CCC[C@H](Cc1ccc(F)cc1)C(=O)OC[C@H](Cc1c[nH]c2ccccc12)NC(=O)[C@H](CC=C)CC(=O)N(CCO)Cc1ccccc1	33	26	/	57*	/	/
Cc1ccc(N(CC(=O)Nc2ccc3c(c2)OCCO3)S(=O)(=O)c2c(C)n[nH]c2C)cc1	-2	-1	6	26	-1	-1
COc1ccc(CNC(=O)c2cccc3c(-c4cccnc4)coc23)cc1OC	50*	38	/	64*	/	/
O=C1c2ccccc2-c2onc3ccc(Oc4ccccc4)c1c23	-7	18	0	56*	3	28
COc1ccccc1NC(=O)Nc1nc(C(N)Cc2ccc(C(F)(F)F)cc2)cs1 (centres undefined)	18	38	/	22	/	/
Nc1ncnc2c1ncn2C1O[C@H](CO)[C@@H](O)[C@@H]1O (some centres undefined)	-13	12	/	-10	/	/
O=C(NCc1ccccn1)[C@@H]1CCCN1C(=O)[C@@H]1CCCN1C(=O)c1cccc2ccccc12	0	0	/	24	/	/
COc1ccc(N2CCN(CCCNC(=O)Cn3c(=O)c4cccn4c4ccccc43)CC2)cc1	-3	-8	1	2	6	/
C[C@H]1CN([C@@H](C)CO)C(=O)CCCn2nncc2CO[C@@H]1CN(C)C(=O)c1ccccc1	7	-7	/	-13	/	/
CCSc1nc2sc3c(c2c(=O)n1C1CCCCC1)CCN(C)C3	0	-6	/	8	/	1
COc1ccccc1CCNC(=O)CN1C(=O)c2ccccc2S1(=O)=O	-39	6	/	1	-2	/
NC(=O)c1nsc(C(=O)N(Cc2ccco2)C(C(=O)NCc2ccccc2)c2ccc(O)cc2)c1N (centres undefined)	35	12	1	31	-26	/
Cc1ccc(-c2c(C)sc(NC(=O)C3C4CCC(O4)C3C(=O)O)c2C(=O)OC(C)C)cc1 (centres undefined)	-5	-9	-4	-7	23	17
CCOC(=O)[C@]12Cc3c(cc(OC)c(OC)c3OC)[C@H]1N(C1CCCCC1)C(=O)c1cc(OC)ccc12	40	67*	/	38	/	/
O=C(Nc1nc2ccc(F)cc2s1)C1=COCCO1	36	40	/	85*	41	/
C[C@H]1CN([C@@H](C)CO)C(=O)CCCn2nncc2CO[C@@H]1CN(C)Cc1ccccc1C(F)(F)F	-17	2	/	-20	/	/
Cc1nn2cc(-c3ccccc3)nc2s1	9	28	7	57*	-27	21
CCN1CCN(c2c(C=O)c(Cl)nc3ccc(OC)cc23)CC1	26	-2	-1	56*	6	/
Cc1cc(NC(=O)c2cccc(S(=O)(=O)N3CCCCCC3)c2)n(-c2ccccn2)n1	9	10	1	52*	-6	8
Cc1cc(C)c2c(n1)SCC(=O)N2CC(=O)Nc1cccc(Cl)c1	10	11	31*	5	2	/
O=c1c2ccccc2ncn1-c1ccc2c(c1)OCCO2	-4	-2	-1	51*	0	16
O=C(COC(=O)c1cc([N+](=O)[O-])ccc1N1CCOCC1)NC1CCCCC1	-18	-4	/	-6	2	/
CC(C)(C)c1ccc(NC(=O)CON=C(N)c2ccccc2)cc1	-23	-1	/	9	/	/
O=C(CC[C@H]1O[C@@H](n2ccc(=O)[nH]c2=O)[C@H](O)[C@@H]1O)N[C@@H](Cc1ccccc1)C(=O)NCC1CCCO1 (some centres undefined)	54*	5	/	-5	/	/
Cc1nc(Nc2ccc(Cl)c(Cl)c2)sc1C(=O)Nc1ccccc1	38	6	6	84*	-2	13
SMILES	TROY signal inh	C8 TRAIL sens	HSP90 refold inh	TWEAK Fn14 block	Platelet DG rel	PPC-1+TRAIL kill
O=C(CSc1nnc(CNC(=O)c2ccc(F)cc2)o1)NCc1ccc2c(c1)OCO2	1	-5	2	-7	32	/
O=C(COc1ccc(Cl)cc1)OCC(=O)N1CCCc2ccccc21	10	-3	-1	7	4	18
Brc1ccc(OCc2ccccc2)c(CNCc2ccncc2)c1	52*	15	-1	27	-7	34
O=C(NC1CCCCC1)NC1CC2CCC(C1)N2Cc1nnnn1Cc1ccc2c(c1)OCO2 (centres undefined)	/	-1	2	87*	5	19
O=C(NC(=S)Nc1cccc2[nH]ncc12)c1ccccc1	-8	-12	-1	45	2	26
N#CCCn1ccc(NC(=O)c2ccc(Cl)cc2)n1	/	-7	0	67*	0	4
CS/C(N)=N/N=C/c1cc(C)ccc1O	-28	64*	7	7	12	39
Cc1cc(N2CCN(C(C(=O)NC3CCCC3)C(C)(C)C)CC2)c2ccccc2n1 (centres undefined)	/	3	/	/	/	/
CC(=O)c1sc(NC(=O)CCS(=O)(=O)c2ccc(C)cc2)nc1C	-15	-20	/	3	-6	/
CCN(CC)CCCNc1ccc(-c2nnc(-c3ccc(OCC(C)C)cc3)o2)cn1	-21	87*	0	-71	12	/
O=S(=O)(CCc1ccccc1)CS(=O)(=O)CCc1ccccc1	7	11	/	9	/	/
Cc1ccc(C2=Nc3ccccc3N=C(C(Cl)Cl)C2)cc1	-57	54*	15	38	-3	/
O=C(c1ccc2nc(N3CCCCC3)sc2c1)N1CCN(Cc2ccc3c(c2)OCO3)CC1	-9	0	31*	11	-10	13
Cn1c(SCCN2CCCC2)nnc1C1CCN(S(=O)(=O)c2ccc(F)cc2)CC1	-3	-8	-5	-8	-2	/
COc1ccccc1Nc1nc(N)nc(CCl)n1	-9	92*	0	3	9	26
CC(C)CCNC(=O)C(c1ccc(O)cc1)N(Cc1ccco1)C(=O)CCC(=O)Nc1nccs1 (centres undefined)	-16	-10	-3	17	4	/
Nc1ccccc1SCC(=O)Nc1ccc2c(c1)OCCO2	58*	2	-5	68*	2	/
N#Cc1cccc(S(=O)(=O)Nc2c(NC3CCCCC3)c3ccccc3oc2=O)c1	-13	6	0	4	2	/
CN=c1scc(-c2ccccc2F)n1/N=C/c1ccc[nH]1	83*	88*	85*	105*	31	44
Cc1nnc(NC(=O)CSc2cn(CCNC(=O)c3ccccc3)c3ccccc23)s1	20	-9	13	25	58*	6
O=C(Nc1ccccc1)N1CCSCC1	/	1	-4	73*	22	12

Compound activity (PubChem BioAssay)
